This note sets out measurements from PubChem BioAssay AID1159577 (Broad Institute, 2015).

The whole screen tested about 1,300 compounds, of which about 240 (18%) were called active. Not shown: some 8% with an inconclusive outcome. How the calls were made is not given here. Not all results are given here. A call without a number means that no potency is given here. Potency and affinity values are given separately.

A short description of this test: toxicity to human hepatoma HepG2 cells – cell-based, cherry-picked samples, cytotoxicity control, dose response (AID 1159577). Conditions: HepG2 cytotoxicity counterscreen, plate reader; series mostly up to 19.5 µM.
With `COc1ccc2c3c(n(C)c2c1)[C@@H](CO)N(C(=O)C1CC1)CC31CCN(C(=O)Nc2cccc(F)c2)CC1`, the call was inactive.

As for `COc1ccc2c3c([nH]c2c1)[C@H](CO)N(C(=O)C1CCCCC1)CC31CCN(Cc2nccs2)CC1`, the outcome was inactive. For `COc1ccc2c3c([nH]c2c1)[C@@H](CO)N(C(=O)C1CCCCC1)CC31CCN(Cc2nccs2)CC1` the value was “inactive”. Regarding `COc1ccc2c3c(n(C)c2c1)[C@H](CO)N(C(=O)C1CC1)CC31CN(C(=O)C2CCOCC2)C1`, the compound was called inactive. Take `O=C(C[C@@H]1C[C@H]2c3cc(NS(=O)(=O)c4ccc(F)cc4)ccc3O[C@H]2[C@H](CO)O1)N1CCc2ccccc2C1`: the outcome was inactive. Turning to `COc1cccc(CN2[C@@H](CO)[C@H](c3ccccc3)C23CN(C(=O)C2CCOCC2)C3)c1`, the call was inactive. As for `CN(C)c1ccc2c(c1)[C@H]1C[C@H](CC(=O)NCc3ccc(Oc4ccccc4)cc3)O[C@H](CO)[C@H]1O2`, the call was inactive. For the compound `CCCC(=O)N1CCC2(CC1)CN(S(=O)(=O)c1ccc(C)cc1)[C@@H](CO)c1[nH]c3cc(OC)ccc3c12`, the call was inactive. For `C[C@H]1CN([C@@H](C)CO)C(=O)c2c(c3ccccc3n2C)-c2ccccc2CO[C@@H]1CN(C)C(=O)Nc1ccc(-c2ccccc2)cc1`, the call was inactive.

`O=C(Nc1ccc(C(F)(F)F)cc1)N1[C@@H]2CNC[C@H]1C2c1ccc(/C=C/c2ccccc2)cc1` (some centres undefined): the outcome was inactive. Turning to `O=S(=O)(Cc1ccccc1)N1[C@H](CO)[C@@H](c2ccccc2)C12CN(CCC(F)(F)F)C2`, the call was inactive. For `CC(C)(C)[S@@](=O)N1Cc2cc(C(=O)NCCN3CCCCC3)nc(-c3cccc(-c4cccc(C#N)c4)c3)c2[C@H]1CCO` the value was “inactive”; for `COc1ccc(C#Cc2ccc3c(c2)[C@H]2[C@H](CCN2C(=O)C2CCC2)[C@@H](CO)N3)cc1`, “inactive”. In the case of `CN(C)CC(=O)N1[C@H](CO)[C@H](c2ccc(C#CC3CCCCC3)cc2)[C@@H]1C#N`, the outcome was inactive. Under `C[C@@H]1CN([C@H](C)CO)C(=O)c2cccc(NS(=O)(=O)c3ccccc3)c2O[C@H]1CN(C)Cc1ccc(-c2ccccc2)cc1` stands “inactive”; under `N#Cc1ccc(-c2ccc([C@@H]3[C@@H]4CN(C(=O)Nc5ccc6c(c5)OCO6)C[C@H]3N4)cc2)cc1`, “inactive”. Under `O=C(C[C@H]1CC[C@@H]2[C@H](COC[C@@H](O)CN2C(=O)Nc2ccc3c(c2)OCO3)O1)N1CCN(c2ccccc2)CC1` stands “inactive”; under `O=C(c1ccc(F)cc1)N1CC(=O)N2[C@H](CO)[C@@H](c3ccc(/C=C/c4ccccc4)cc3)[C@@H]2C1`, “inactive”; under `C/C=C/c1ccc([C@@H]2[C@H](CO)N(CC3CC3)C23CN(C(=O)c2ccc4c(c2)OCO4)C3)cc1`, “inactive”. With `CN(C)C(=O)c1cccc(-c2ccc3c(c2)[C@H]2[C@H](CCN2C(=O)C2CC2)[C@@H](CO)N3)c1`, the outcome was inactive. In the case of `C/C=C/c1ccc([C@@H]2[C@H](CO)N(CC3CCCC3)C23CN(C(=O)CC2CC2)C3)cc1`, the compound was classed as inactive. For `CCC(=O)N1CCC2(CC1)CN(S(=O)(=O)c1ccccc1)[C@@H](CO)c1[nH]c3cc(OC)ccc3c12`, the call was inactive. Under `N#C[C@@H]1[C@H](c2ccccc2-c2cccc(F)c2)[C@H](CO)N1C(=O)C1CCCC1` stands “inactive”; under `C[C@H](CO)N1C[C@H](C)[C@H](CN(C)S(=O)(=O)c2cccs2)OCc2ccccc2-c2c(n(C)c3ccccc23)C1=O`, “inactive”.

Turning to `C[C@@H]1CN([C@H](C)CO)C(=O)c2cc(C#CCc3ccccc3)cnc2O[C@H]1CN(C)C(=O)C1CCC1`, the result was inactive. Turning to `C[C@@H]1CN([C@@H](C)CO)C(=O)c2cc(C#Cc3ccccc3)cnc2O[C@H]1CN(C)C(=O)CN(C)C`, the outcome was inactive. Turning to `COc1cccc(C#Cc2cnc3c(c2)C(=O)N([C@H](C)CO)C[C@H](C)[C@@H](CN(C)C(=O)C2CCCCC2)O3)c1`, the outcome was inactive. For the compound `C[C@H]1CN([C@@H](C)CO)C(=O)c2cc(C#Cc3cccc(F)c3)cnc2O[C@@H]1CN(C)C(=O)C1CCCCC1`, the result was inactive.

`C[C@@H]1CN([C@@H](C)CO)C(=O)c2cc(C#Cc3ccccc3)cnc2O[C@H]1CN(C)C(=O)CCN1CCCCC1`: the outcome was inactive.

Regarding `C[C@H](CO)N1C[C@H](C)[C@H](CN(C)C(=O)C2CCCCC2)Oc2ncc(C#Cc3cccc(F)c3)cc2C1=O`, the result was inactive.

`C[C@@H]1CN([C@H](C)CO)C(=O)c2cc(C#Cc3cccc(F)c3)cnc2O[C@@H]1CN(C)C(=O)C1CCCCC1`: the result was inactive. Consider `COc1cccc(C#Cc2cnc3c(c2)C(=O)N([C@@H](C)CO)C[C@H](C)[C@@H](CN(C)C(=O)C2CCCCC2)O3)c1`, for which the result was inactive. Take `COCC(=O)Nc1ccc2c(c1)OC[C@H](C)N(Cc1ccncc1)C[C@H](C)[C@@H](OC)CN(C)C2=O`: the outcome was inactive.

For `C[C@H](CO)N1C[C@H](C)[C@H](CN(C)C(=O)C2CC2)Oc2cc(C#Cc3ccccc3)ccc2S1(=O)=O`, the outcome was inactive. For the compound `C[C@@H]1CN([C@@H](C)CO)C(=O)c2c(c3ccccc3n2C)-c2ccccc2CO[C@H]1CN(C)Cc1cccc(C(=O)Nc2ccccc2N)c1`, the result was inactive. Regarding `CO[C@H]1CN(C)C(=O)c2ccc(NS(=O)(=O)CC(F)(F)F)cc2OC[C@@H](C)N(Cc2nccs2)C[C@H]1C`, the compound was classed as inactive. For `COc1ccccc1-c1cccc(-c2nc(C(=O)Nc3nccs3)cc3c2[C@H](CCO)N(C(C)=O)C3)c1` the value was “inactive”. For the compound `C[C@@H]1CN([C@@H](C)CO)C(=O)c2ccccc2-c2ccccc2CO[C@H]1CN(C)C(=O)Nc1cccc(Cl)c1Cl`, the call was inactive. Under `COc1ccc(CN2C[C@@H](C)[C@H](OC)CN(C)C(=O)c3cc(NC(=O)c4nc5ccccc5s4)ccc3OC[C@H]2C)cc1` stands “inactive”; under `CCCN(C)C[C@H]1Oc2ncc(C#Cc3ccc(F)cc3)cc2C(=O)N([C@@H](C)CO)C[C@H]1C`, “inactive”. For `CCCN(C)C[C@H]1Oc2ncc(C#Cc3ccccc3OC)cc2C(=O)N([C@H](C)CO)C[C@H]1C` the value was “inactive”; for `COc1cccc(NC(=O)N2[C@@H](CO)[C@@H](c3ccccc3)[C@@H]2CNC(C)C)c1`, “inactive”; for `C[C@@H]1CN([C@@H](C)CO)C(=O)c2cccc(NC(=O)Nc3ccccc3)c2O[C@@H]1CN(C)C(=O)Nc1ccccc1`, “inactive”. Regarding `COc1ccc2c3c([nH]c2c1)[C@H](CO)N(C(=O)Nc1ccc(F)cc1)CC31CCN(S(=O)(=O)c2cccc(F)c2)CC1`, the result was inactive. As to `COc1ccc2c3c([nH]c2c1)[C@@H](CO)N(C(=O)Nc1cccc(F)c1)CC31CN(CC2CCOCC2)C1`, the compound was called inactive. For `COc1ccc2c3c([nH]c2c1)[C@H](CO)N(C(=O)Nc1ccc(F)cc1)CC31CCN(C(=O)c2ccccn2)CC1` the value was “inactive”; for `COc1ccc2c3c([nH]c2c1)[C@H](CO)N(C(=O)Nc1ccc(F)cc1)CC31CCN(Cc2cc(-c3ccccc3)on2)CC1`, “inactive”; for `O=C(C1CCCCC1)N1[C@H](CO)[C@@H](c2ccccc2)C12CN(Cc1cccc(Cl)c1)C2`, “inactive”. For the compound `CN(C)c1ccc2c(c1)[C@@H]1C[C@@H](CC(=O)NCc3cc(F)ccc3F)O[C@@H](CO)[C@@H]1O2`, the call was inactive. On to `CC(C)(C)[S@](=O)N1Cc2cc(C(=O)N[C@@H]3CCN(Cc4ccccc4)C3)nc(-c3cccc(-c4cccnc4)c3)c2[C@@H]1CCO`, for which the result was inactive.

In the case of `C/C=C/c1ccc2c(c1)[C@@H]1[C@@H](CCN1C(=O)C1CCCC1)[C@H](CO)N2`, the call was inactive.

In the case of `O=C(C1CCCC1)N1CC2(C1)[C@@H](c1ccccc1)[C@H](CO)N2Cc1ccc(Cl)cc1`, the compound was called inactive. Under `CO[C@@H]1CN(C)C(=O)c2cc(NC(=O)Nc3ccc(C(F)(F)F)cc3)ccc2OC[C@H](C)NC[C@@H]1C` stands “inactive”. In the case of `CO[C@H]1CN(C)C(=O)c2cc(NC(=O)Nc3ccc(C(F)(F)F)cc3)ccc2OC[C@H](C)NC[C@H]1C`, the outcome was inactive. As to `CO[C@@H]1CN(C)C(=O)c2cc(NC(=O)Nc3cccc(Cl)c3)ccc2OC[C@H](C)NC[C@H]1C`, the compound was called inactive.

As to `CO[C@@H]1CN(C)C(=O)c2cc(NC(=O)Nc3ccc(C(F)(F)F)cc3)ccc2OC[C@@H](C)NC[C@@H]1C`, the result was inactive. Consider `CO[C@@H]1CN(C)C(=O)c2cc(NC(=O)Nc3cccc(Cl)c3)ccc2OC[C@@H](C)NC[C@@H]1C`, for which the call was inactive.

With `CO[C@@H]1CN(C)C(=O)c2cc(NC(=O)Nc3ccc(C(F)(F)F)cc3)ccc2OC[C@H](C)NC[C@H]1C`, the compound was classed as inactive. Consider `CO[C@H]1CN(C)C(=O)c2cc(NC(=O)Nc3cccc(Cl)c3)ccc2OC[C@H](C)NC[C@H]1C`, for which the outcome was inactive. Regarding `Cc1ccccc1S(=O)(=O)N1[C@H](CO)[C@@H](c2ccc(C#CC3CC3)cc2)[C@@H]1C#N`, the compound was classed as inactive. Under `CCCNC(=O)N1[C@H](C#N)[C@H](c2ccc(-c3ccccc3F)cc2)[C@@H]1CO` stands “inactive”; under `COc1ccc(C#Cc2cnc3c(c2)C(=O)N([C@H](C)CO)C[C@H](C)[C@H](CN(C)S(=O)(=O)c2cccc(F)c2)O3)cc1OC`, “inactive”; under `COc1ccc(CN2CC3(CCN(C(=O)c4ccccc4)CC3)c3c([nH]c4cc(OC)ccc34)[C@@H]2CO)cc1`, “inactive”.

In the case of `O=C(c1ccc(F)cc1)N1CC(=O)N2[C@H](CO)[C@H](c3ccc(-c4cccnc4)cc3)[C@H]2C1`, the compound was called inactive.

Consider `O=C(C1CCOCC1)N1[C@H](CO)[C@@H](c2ccccc2)C12CN(Cc1cccc(Cl)c1)C2`, for which the call was inactive. Take `COc1ccc(-c2ccc([C@@H]3[C@H]4CN(C(=O)NC(C)C)CC(=O)N4[C@H]3CO)cc2)cc1`: the compound was classed as inactive. Under `COc1ccc2c3c(n(C)c2c1)[C@H](CO)N(C(=O)Nc1ccc(F)cc1)CC31CCN(S(=O)(=O)c2cccc(F)c2)CC1` stands “inactive”; under `CN1c2ccc(-c3cccc(C#N)c3)cc2[C@H]2[C@H](CCN2S(=O)(=O)c2ccccc2F)[C@H]1CO`, “inactive”. For `CCCN(C)C[C@@H]1Oc2cc(C#Cc3cccnc3)ccc2S(=O)(=O)N([C@H](C)CO)C[C@@H]1C`, the compound was called inactive.
